# PPC-1+TRAIL kill: compounds killing PPC-1 cancer cells with TRAIL present, primary screen, TRAIL potentiator project, ATPLite luminescence, uHTS; PPC-1 cells + TRAIL, ATPLite viability luminescence; cell killing (% activity), % at 4 µM or 5 µM; 220,000 tested, 0.41% active;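 active means cell killing above 50% in the first pass at 4 µM, then a duplicate retest at 5 µM averaging 50% or more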;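 further: plate controls were cells with TRAIL plus DMSO for no effect and medium-only wells lacking cells for full effect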
# SENP6 block: SENP6 protease inhibitors, primary screen, biochemical, luminescence, uHTS. Recombinant SENP6 catalytic domain, aminoluciferin luminescence. inhibition, % at 10 µM. 330,000 tested, 1.8% active. AID 2599, 2010;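 active means inhibition above about 50% at the single tested dose, limit read from the data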;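 further: plate controls were DMSO wells with enzyme for no effect and DMSO wells lacking enzyme for full effect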
# C8 TRAIL sens: viability loss with TRAIL in NB7+C8 cells, primary screen, TRAIL sensitizer project, cell-based, ATPlite luminescence; 360,000 tested, 1% active; inhibition (viability loss, TRAIL sensitization), % at 10 µM;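 active means compounds causing at least 50% loss of cell viability in the single-dose screen, relative to plate controls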
# SENP8 block-1: SENP8 protease inhibitors, primary screen, biochemical, luminescence. purified SENP8, Z-RLRGG-aminoluciferin cleavage. inhibition, % at 10 µM. 330,000 tested, 1.2% active. AID 2540, 2010; in the data active means inhibition above about 50%
# SENP7 block: SENP7 protease inhibitors, primary screen, biochemical, luminescence, uHTS | Sentrin-specific protease 7 (Homo sapiens), Q9BQF6 | recombinant SENP7, Z-RLRGG-aminoluciferin luminescence, 40 min | inhibition, % at 5 µM | 330,000 tested, 1.5% active | AID 434973, 2010;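 active means inhibition above about 50% at the single test dose, limit read from the data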;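 further: plate controls were DMSO with enzyme for no effect and no enzyme buffer wells for full effect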
# Target sequence (Q9BQF6 706-1050 limits assumed): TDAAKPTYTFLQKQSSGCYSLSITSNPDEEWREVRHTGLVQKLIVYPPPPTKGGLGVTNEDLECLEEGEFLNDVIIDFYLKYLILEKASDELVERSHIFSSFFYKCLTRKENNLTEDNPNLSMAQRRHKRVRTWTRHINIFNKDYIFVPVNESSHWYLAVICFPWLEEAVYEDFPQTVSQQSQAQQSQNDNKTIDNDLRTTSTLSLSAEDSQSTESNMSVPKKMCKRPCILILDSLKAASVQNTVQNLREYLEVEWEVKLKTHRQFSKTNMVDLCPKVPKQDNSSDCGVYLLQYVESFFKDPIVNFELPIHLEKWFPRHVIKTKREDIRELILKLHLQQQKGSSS
# SENP8 block-2: human SENP8 protease inhibitors, primary screen, biochemical, fluorescence, Nedd8 protein substrate, uHTS. recombinant SENP8. inhibition, % at 20 µM. 360,000 tested, 0.64% active. AID 602440, 2012; in the data active means inhibition mostly above about 40%, no sharp cut-off; inactive means mostly below about 27%
# SENP8 conf: SENP8 protease inhibitors, retest, confirmation, biochemical, luminescence, single concentration; shares compounds with SENP7 block; inhibition, % at 12.5 µM; Recombinant SENP8, Z-RLRGG-aminoluciferin luminescence, 60 min; 6,200 tested, 40% active;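 active means mean inhibition across replicates above about 50%, limit read from the data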
# SENP6 confirm: SENP6 protease inhibitors, confirmation, biochemical, luminescence, single concentration | AID 488915, 2010 | 6,200 tested, 58% active | shares compounds with SENP7 block | recombinant SENP6, Z-RLRGG-aminoluciferin luminescence | inhibition, % at 12.5 µM
# SENP7 confirm: SENP7 protease inhibitors, retest, confirmation, biochemical, luminescence, single concentration | shares compounds with SENP7 block | recombinant SENP7, Z-RLRGG-aminoluciferin luminescence, 40 min | inhibition, % at 12.5 µM | 6,200 tested, 69% active | AID 488917, 2010
# Casp3 select: caspase-3 protease inhibitors, confirmation, selectivity assay for SENP inhibitor project, biochemical, single concentration; inhibition, % at 12.5 µM; 6,200 tested, 60% active; purified caspase-3, Z-DEVD-aminoluciferin luminescence, 60 min; AID 488918, 2010; shares compounds with SENP7 block;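 active means mean inhibition above about 50%, limit read from the data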;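 further: plate controls were enzyme with DMSO for no effect and wells without caspase-3 for full effect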
# Target sequence (P42574 28-227 limits assumed): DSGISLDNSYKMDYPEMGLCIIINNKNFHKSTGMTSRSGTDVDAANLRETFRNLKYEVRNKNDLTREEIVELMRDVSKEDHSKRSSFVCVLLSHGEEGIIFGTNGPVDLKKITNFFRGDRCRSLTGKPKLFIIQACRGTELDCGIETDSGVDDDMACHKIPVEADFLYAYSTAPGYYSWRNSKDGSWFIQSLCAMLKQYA
# SENP luc ctr: luminescence interference (SENP counter-screen); inhibition, % at 12.5 µM; shares compounds with SENP7 block; 6,200 tested, 39% active; AID 488919; Pre-incubated SENP8/Z-RLRGG-aminoluciferin, luciferase luminescence interference;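 active means mean inhibition above about 50% when retested at one dose, limit read from the data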;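 further: plate controls were DMSO wells with completed reaction for no effect and substrate without enzyme for full effect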
# * = called active by the depositor; / = not tested or not shown. Rows were chosen to be rich in hits. Some 3% of all compounds tested hit in one or more screens of this group.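 How the source made its calls, unless noted: active means mean inhibition above about 50% in the one-dose retest (limit read from the data); inactive means the rest.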
SMILES,PPC-1+TRAIL kill,SENP6 block,C8 TRAIL sens,SENP8 block-1,SENP7 block,SENP8 block-2,SENP8 conf,SENP6 confirm,SENP7 confirm,Casp3 select,SENP luc ctr
c1ccc(-c2ncc3c(ccc4ccccc43)n2)cc1,78*,68*,84*,41,90*,3,17,17,28,20,6
Cc1cc2sc3ccc(C#CC4(O)CCCCC4)cc3c(=O)c2cc1C,/,97*,88*,94*,99*,-293,-4,14,24,73*,2
Cc1nn(C(=O)c2ccc3c(c2)OCO3)c(N)c1-c1ccccc1,6,83*,4,59*,65*,8,5,78*,96*,68*,37
COCCn1c(N)c(N(Cc2ccccc2)C(=O)COc2ccc(F)cc2Cl)c(=O)[nH]c1=O,/,-3,0,-9,-1,5,/,/,/,/,/
Cc1nn(C(C)C(=O)NCCCc2ccccc2)c(=O)c2nn(-c3ccccc3)c(C)c12 (centres undefined),/,5,16,1,6,6,/,/,/,/,/
COC(=O)c1sccc1NC(=O)Cc1ccc(OC)c(OC)c1,6,-1,-4,-8,0,15,/,/,/,/,/
O=C1NC(c2ccc(Cl)cc2)Nc2ccccc21 (centres undefined),10,-6,25,-3,6,-186,/,/,/,/,/
Cc1ccc(C2(c3ccccc3)NC(=O)N(CC(=O)NC3(C#N)CCCC3)C2=O)cc1C (centres undefined),/,-4,-4,5,7,20,/,/,/,/,/
CCCCN(c1ccccc1)S(=O)(=O)c1cccc(C(=O)Nc2c(C)n(C)n(-c3ccccc3)c2=O)c1,/,/,-6,/,/,2,/,/,/,/,/
COc1ccc(-c2cc3ccc(OCC(C)=O)cc3oc2=O)cc1OC,/,12,10,0,1,-317,/,/,/,/,/
COc1ccc(NC(=O)C(NS(=O)(=O)c2ccc3c(c2)CCCN3C(C)=O)C(C)C)c(OC)c1 (centres undefined),23,-4,-2,1,102*,29,-25,-10,1,-2,-5
Cc1cc(C(=O)COC(=O)c2ccc(Cl)c(S(N)(=O)=O)c2)c(C)n1CC1CCCO1 (centres undefined),/,-5,42,7,-4,13,/,/,/,/,/
CN(c1cccc(F)c1)c1cc2c(c3c1ccn3C)C1CCC2O1 (centres undefined),/,/,-4,/,/,-127,/,/,/,/,/
Cc1cc[n+](-c2[nH]c(=O)sc2/C=N/NC([S-])=Nc2ccccc2)cc1C,-14,-10,-4,-5,1,24,/,/,/,/,/
Cc1ccnc(NC(=O)c2cccc(OC(F)F)c2)n1,/,-27,9,0,5,1,/,/,/,/,/
COc1cccc(CN(C(=O)c2cc3ccccc3oc2=O)C2CCS(=O)(=O)C2)c1 (centres undefined),/,0,11,10,4,-18,/,/,/,/,/
Cc1ccc(C(=O)Nc2cccc(NC(=O)c3ccc(C)o3)n2)o1,/,8,1,-10,-1,1,/,/,/,/,/
O=C(NCCN1CCOCC1)C1CCC(CNS(=O)(=O)c2ccc(Cl)cc2)CC1 (centres undefined),7,10,6,-52,60*,7,1,-2,-3,-3,-2
O=C(Nc1ccc2c(c1)oc1ccccc12)c1ccc(Br)o1,21,48,-3,21,77*,-25,6,16,28,11,5
O=[N+]([O-])c1cccc(-c2nnc(-c3ccccc3F)o2)c1,/,46,-1,12,39,7,/,/,/,/,/
c1ccc(-c2noc(-c3cccnc3)n2)cc1,22,76*,26,58*,7,12,3,60*,88*,77*,16
S=C(Nc1ccc2nsnc2c1)N1CCCCCC1,/,93*,13,89*,53*,-149,20,30,17,46,58*
Cc1ccc(O)c(N=Nc2ccccc2)n1,/,93*,42,95*,100*,8,95*,98*,103*,96*,62*
Cc1ccccc1-c1nnc(-c2ccccc2)o1,34,87*,21,83*,83*,17,78*,88*,98*,84*,74*
CCOc1ccc(NC(=S)Nc2ccc(OCC)cc2)cc1,5,-13,1,-10,-6,6,/,/,/,/,/
SMILES,PPC-1+TRAIL kill,SENP6 block,C8 TRAIL sens,SENP8 block-1,SENP7 block,SENP8 block-2,SENP8 conf,SENP6 confirm,SENP7 confirm,Casp3 select,SENP luc ctr
CN1/C(=C\C(=O)c2cccs2)Sc2ccccc21,28,86*,64*,82*,-4,-497,91*,90*,100*,92*,92*
CCN(CC)Cc1ccccc1Sc1ccccc1,-6,/,4,/,/,-57,/,/,/,/,/
Cc1ccc(C=C2C(=O)c3ccccc3C2=O)s1,-1,70*,-10,81*,92*,40,68*,94*,99*,88*,40
CCN(C(=O)COC(=O)c1cccnc1Nc1cccc(C(F)(F)F)c1)C1CCS(=O)(=O)C1 (centres undefined),16,63*,8,50,72*,-42,66*,64*,86*,50,64*
Cc1ccc(C)c(S(=O)(=O)N2CCN(c3nc(-c4cccnc4)nc4ccccc34)CC2)c1,/,-4,35,-3,-5,-142,/,/,/,/,/
O=C(Oc1ccc(-c2ccccc2)cc1)N1CCCCC1,-6,53*,11,18,33,0,-4,-5,-6,-2,-4
Cc1nn(-c2ccccc2)c(Cl)c1/C=N/Nc1ccc(Cl)c(C(=O)O)c1,52*,100*,50,97*,92*,-16,99*,100*,103*,85*,80*
O=c1c(-c2ccccc2)c[nH]n1-c1cccc([N+](=O)[O-])c1,12,79*,15,76*,68*,8,73*,72*,94*,90*,74*
COc1ccc(/C(N)=N/OC(=O)c2ccc(Br)o2)cc1,/,43,42,2,16,14,/,/,/,/,/
O=c1c2ccccc2ncn1Cc1ccc(Cl)c(Cl)c1,/,-4,-7,0,4,6,/,/,/,/,/
COc1ccc2cc(-c3ccccc3F)ncc2c1,/,97*,53*,97*,100*,-119,98*,99*,103*,96*,97*
CCOC(=O)c1sc(NC(=S)NC(=O)c2ccccc2)nc1C,8,47,12,31,38,5,/,/,/,/,/

# Screening data: PubChem BioAssay, Sanford-Burnham Center for Chemical Genomics
